# Laboratory results published in the supplement of paper PMC3334620.
# Whole data set: some 33,000 sequences, median “E-score (-0.5 to 0.5)” near -0.016, cut for the highest 2% near 0.3. The list comes from a sample in which the highest values are over-represented; it also holds similar and randomly drawn sequences.
# Target: T1, Yer184c (UniProt P39961)
# T1 sequence: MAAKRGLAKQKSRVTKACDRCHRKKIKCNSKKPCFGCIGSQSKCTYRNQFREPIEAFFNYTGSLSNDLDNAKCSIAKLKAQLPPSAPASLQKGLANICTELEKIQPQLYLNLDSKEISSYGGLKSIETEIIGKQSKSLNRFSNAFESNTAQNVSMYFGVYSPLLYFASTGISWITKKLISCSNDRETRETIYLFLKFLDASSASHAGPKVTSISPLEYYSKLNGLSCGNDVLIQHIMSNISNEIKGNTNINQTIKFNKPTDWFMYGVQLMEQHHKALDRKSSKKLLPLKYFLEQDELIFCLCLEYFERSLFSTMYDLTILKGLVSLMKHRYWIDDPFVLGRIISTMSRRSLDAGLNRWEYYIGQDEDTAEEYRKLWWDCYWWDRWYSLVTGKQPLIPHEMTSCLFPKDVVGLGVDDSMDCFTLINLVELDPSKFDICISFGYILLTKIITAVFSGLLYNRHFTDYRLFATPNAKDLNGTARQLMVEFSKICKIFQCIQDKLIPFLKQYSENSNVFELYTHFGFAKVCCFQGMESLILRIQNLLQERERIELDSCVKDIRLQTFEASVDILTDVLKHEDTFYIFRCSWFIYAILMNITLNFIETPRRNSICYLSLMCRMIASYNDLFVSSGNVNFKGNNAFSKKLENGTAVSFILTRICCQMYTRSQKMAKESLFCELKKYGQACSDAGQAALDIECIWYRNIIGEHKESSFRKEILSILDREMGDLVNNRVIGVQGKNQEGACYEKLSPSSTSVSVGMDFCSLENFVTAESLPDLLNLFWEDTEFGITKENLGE
# Assay: PBM E-score (8-mer binding enrichment) (E-score (-0.5 to 0.5)); higher = stronger / more preferred TF binding
# Settings: protein concentration: 100 nM; construct: GST-full length
# Outline: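 Universal all-10-mer Agilent arrays, fresh or stripped once, were converted to double-stranded form by primer extension. GST-tagged yeast transcription factors from PURExpress in vitro transcription/translation, full-length or DNA-binding domain only, were applied at about 100-200 nM and detected with fluorescent anti-GST. After masliner normalisation, the Universal PBM Analysis Suite scored each ungapped eight-base word together with its reverse complement by E-score.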
row,Sequence,PBM E-score
1,ATGCGTGA,0.0231
2,CCTTCAGC,-0.152
3,ACGGCCGG,0.372
4,AATATTCC,0.342
5,CGTTCCGC,0.262
6,GAAGTAGC,-0.00548
7,AGCCGAGC,0.318
8,CTCATTAA,0.067
9,TATGCCGA,0.28
10,GCCGGCCA,0.348
11,CCGGACAC,0.286
12,AGCCAAGG,-0.16
13,AAATTTAT,0.286
14,ATATACAA,0.219
15,CTGCCGAC,0.0291
16,ACTAGCAC,-0.174
17,AGCTTGGA,-0.226
18,ATAATATA,0.323
19,ATACCGAC,0.0349
20,GATTCCGC,0.0917
21,ATCCGGGA,0.258
22,AGGTCGGG,-0.168
23,CGCGGCCG,0.251
24,CCGCCGCG,0.172
25,ATAAGATC,-0.0275

row,Sequence,PBM E-score
1,CACCGGCC,0.177
2,ACAAGCGA,-0.015
3,ATATGGAT,-0.0237
4,CTAGGCAC,-0.14
5,CCGGACAG,0.324
6,CCGTCCAG,0.122
7,GCCGAGAA,0.368
8,GATTCCCA,-0.0287
9,ATCCGAGG,0.182
10,ATGATAAA,0.271
11,AACCGGGG,-0.0803
12,ATCCCGGG,0.36
13,CTAGTAAC,-0.0898
14,AGCCGGAT,0.402
15,CCACAGTA,-0.1
16,GAAATTAA,0.337
17,ATTTATAA,0.326
18,GTGGCCAC,-0.0584
19,GTACGAGA,-0.1
20,ACCATTCC,0.0171
21,AGGCCGGC,0.265
22,CGGGAAGC,0.138
23,GGACCGAA,0.353
24,GTTTGCTA,0.0684
25,AGGCTTTA,-0.154

row,Sequence,PBM E-score
1,CGGATCCG,0.445
2,ACCCGAGG,-0.00171
3,AATATATG,0.153
4,ATAGCCGC,0.0602
5,GGATAAAA,0.248
6,CAGCCCTA,-0.0337
7,GCGGCAAA,0.107
8,CAAGCTGG,-0.129
9,ATTTCCCA,0.107
10,GAGCAACA,0.128
11,CCCGGCAA,0.335
12,GCTCCGGA,0.367
13,GTTCCACA,-0.0536
14,CCGGTTAA,0.297
15,GAGCATCC,-0.111
16,CCAACGGA,0.101
17,GCCGAGCC,0.34
18,CCTAAAAA,0.105
19,CGGCCTTA,0.291
20,GCACCGGA,0.33
21,AGAGGTGA,-0.148
22,ACATCTCG,0.00537
23,CAAACGGA,0.267
24,CCGGGATA,0.315
25,CGGGCCGC,0.137

row,Sequence,PBM E-score
1,TACAATAA,0.14
2,GTCGGAAA,0.318
3,AAGGGGTA,-0.351
4,CGCTTATA,0.0756
5,CGGGTTGC,0.118
6,GATTAAAA,0.296
7,GAGGTGCC,0.0277
8,GCGGAGTA,0.0105
9,CCACCACA,-0.093
10,CTTTATAA,0.0517
11,CCGGTAAC,0.259
12,GTAATTAA,0.143
13,AGATCATC,0.0775
14,GCGGATCA,0.105
15,ACCACACG,-0.164
16,ATTTTTCG,0.314
17,ACTAACGA,0.00902
18,GAGTTGAC,-0.0176
19,AGTCCGAC,-0.14
20,AGATGGCG,0.0474
21,ATAAATTA,0.316
22,AAAGTGCA,-0.0658
23,AGCTCCGG,0.313
24,CGAAACTA,0.0737
25,GGGTCAAA,0.0026

row,Sequence,PBM E-score
1,CTAAATTA,0.202
2,AGCCGGTC,0.144
3,GAGGCTGA,-0.172
4,GTTAGAGA,-0.0529
5,GAGCCAAA,-0.115
6,GATGCCGC,0.106
7,GAAGTGGA,0.0603
8,CCGCCGAG,0.304
9,CCATAGAC,-0.204
10,CCGAACGC,0.274
11,CGCCGAGA,0.346
12,CCTGGTAC,-0.0559
13,AAGTAGCC,-0.0314
14,AGCCGGTA,0.306
15,GCTCAAAA,0.199
16,ACCCGGCG,0.198
17,CCATCTAC,-0.15
18,ATTCCGCC,0.16
19,AGAGGTTG,-0.19
20,TCAACGGA,0.315
21,AAGTCTCT,-0.246
22,GGGCAGGA,-0.269
23,ACGGACTC,0.0365
24,AACCGGCA,0.238
25,GTGCCGTA,0.16

row,Sequence,PBM E-score
1,AAGAAATA,0.163
2,AAATCGGG,0.0884
3,GCCCAAGC,-0.0265
4,ATTCGCCC,-0.127
5,ATCTCTAG,-0.118
6,CTCTCGGC,0.238
7,CGGTACCG,0.32
8,CGCGTAGC,-0.0173
9,GAACGCGC,0.163
10,CAACGTGC,-0.133
11,CCTCGGAG,0.277
12,AGCTGAGG,-0.11
13,CACGGAAC,0.349
14,AATGCCCG,-0.121
15,AGCCCAAG,-0.228
16,GGCGGCGA,0.0554
17,AGTAACGG,0.101
18,CCCACGGA,0.157
19,GAGCCCCA,-0.266
20,CATGCTTA,-0.103
21,GCCGCGGA,0.386
22,CTATATCC,-0.119
23,CGACGCCG,0.239
24,ACCAATCA,0.0919
25,GCTAGGAA,0.0829

row,Sequence,PBM E-score
1,ACCCGAAT,0.104
2,CACCGCGG,0.242
3,CCGAAGAA,0.345
4,AATAATAG,0.00819
5,CCCGGACA,0.283
6,TAGACCGA,0.105
7,TGCCGACA,0.222
8,CCATACCA,-0.145
9,CTGGCTAC,-0.13
10,AGTTAACC,-0.0162
11,CTGCCGTC,-0.066
12,CAGAAGGA,-0.224
13,CGCCGGTA,0.216
14,AAGCCGGA,0.411
15,ATTGTTTG,0.137
16,CGAGACGA,-0.0371
17,ACCCGGGA,0.367
18,CATCCGGG,0.223
19,ACATCGGA,0.223
20,CTTCCGCC,0.024
21,CAATTAAG,0.21
22,ATTCGGAA,0.353
23,CCGAAAAG,0.31
24,ACTTATAA,0.221
25,GCCGGCGC,0.406

row,Sequence,PBM E-score
1,ATATGAAT,0.156
2,CTCCAGAG,-0.154
3,CGGGGATC,0.0365
4,CGGCTCAA,0.314
5,TCGCGGAA,0.137
6,TAAAGCGA,0.0559
7,CCGTGAGG,-0.119
8,AGTTACGA,0.107
9,CATAAAAA,0.252
10,GGGAAAAA,0.123
11,ATTTCCCG,0.328
12,TATATAAA,0.289
13,TGCGGCAA,0.0333
14,AAACGCCG,0.334
15,CCCGAGAC,0.0787
16,ACCCGGGT,0.299
17,GGGTTAAA,-0.0167
18,AATTTATA,0.24
19,TCACGGAA,0.341
20,CTTCGGTA,0.235
21,CAGAGGGG,-0.286
22,GTTCCGTA,0.276
23,ATCCCGGA,0.274
24,AATTTTCG,0.092
25,GAGGTCGA,-0.158

row,Sequence,PBM E-score
1,ACAGGGGA,-0.249
2,GTCAATAA,0.158
3,AGCCGGGG,0.0566
4,CTCCGAAC,0.323
5,TACGGAAA,0.362
6,CGCGGAAA,0.325
7,GACGGCCA,-0.117
8,ACGGAACT,0.197
9,GATGCCAA,-0.105
10,TAATCGGA,0.248
11,GAAGTAAC,0.0995
12,CGCCGATC,0.129
13,ACCGGCCC,0.13
14,ACGCCGGA,0.227
15,GGGATAGA,-0.186
16,AAATCCGT,0.181
17,CGGAGTAC,0.0421
18,ACGAAAGC,0.0461
19,CCGGCTAG,0.277
